# Assay outcomes (PubChem)
# Furin inhibitor = human furin inhibitors, primary screen, biochemical, fluorescence intensity | P09958 | purified furin, fluorogenic substrate cleavage | inhibition, % at 20 µM or 30 µM | hit rate 0.061% among 220,000; in the data active means inhibition above about 25%
# Target sequence (P09958 108-714 limits assumed): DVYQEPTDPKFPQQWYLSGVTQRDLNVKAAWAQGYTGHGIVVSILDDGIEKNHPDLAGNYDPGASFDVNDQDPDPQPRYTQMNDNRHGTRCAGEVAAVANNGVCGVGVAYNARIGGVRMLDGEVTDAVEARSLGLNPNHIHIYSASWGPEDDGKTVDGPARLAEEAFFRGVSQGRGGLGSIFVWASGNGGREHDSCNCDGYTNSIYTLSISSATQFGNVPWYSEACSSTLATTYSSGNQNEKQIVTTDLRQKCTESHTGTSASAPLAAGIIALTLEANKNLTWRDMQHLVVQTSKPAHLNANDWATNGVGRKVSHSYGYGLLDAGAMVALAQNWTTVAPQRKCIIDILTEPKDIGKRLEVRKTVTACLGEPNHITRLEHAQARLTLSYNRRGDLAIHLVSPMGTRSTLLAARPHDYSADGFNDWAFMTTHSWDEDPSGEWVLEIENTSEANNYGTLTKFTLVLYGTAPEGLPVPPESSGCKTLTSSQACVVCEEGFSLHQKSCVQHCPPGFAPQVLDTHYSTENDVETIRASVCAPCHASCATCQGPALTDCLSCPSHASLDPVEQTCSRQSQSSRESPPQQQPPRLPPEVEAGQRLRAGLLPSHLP
# EP2 antag = human EP2 receptor antagonists, primary screen, TR-FRET cAMP, C6 glioma cells; AID 1422, 2008; C6 glioma cells expressing human EP2; cells stimulated with saturating PGE2; inhibition, % at 25 µM; hit rate 0.52% among 260,000;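 active means percent inhibition above 40 after rounding to a whole number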;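 further: rat C6 glioma host cells with rolipram phosphodiesterase inhibitor present; the protocol text gives 20 µM as final concentration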
# EP2 mod = EP2 receptor modulators, cAMP readout, primary screen, cell-based, HTRF cAMP, PGE2 stimulation; EP2-expressing cells, cAMP HTRF FRET, PGE2 co-stimulation; AID 940, 2007; hit rate 0.83% among 260,000; induction, % at 25 µM;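 active means compounds whose cAMP rise, as percent of the full-agonist control response, exceeds 60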;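 further: rat C6 glioma line stably carrying human EP2 under a CMV promoter; the protocol text gives 20 µM as final concentration; 100% = response of wells given 1 µM PGE2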
# Wee1 stabilizer = Wee1 degradation inhibitors, primary screen, cell-based, HeLa, Wee1K328M-luciferase, luminescence | Wee1-like protein kinase (Homo sapiens), P30291 | HeLa Luc-Wee1K328M stability; 100% = proteasome inhibitor MG132 effect | reporter increase, % at 5 µM | hit rate 1.2% among 220,000;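 active means activation above the mean of all tested compounds plus 3 SD, set per screening run, cut at about 8.8% in these data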;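 further: cells exposed to compound for 20 h before luminescence read; 0% = DMSO alone and 100% = MG132 at 30 µM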
# p47phox inh = p47phox/p22phox peptide binding inhibitors, primary screen, biochemical, uHTS, NADPH oxidase regulatory subunit | AID 1274, 2008 | hit rate 0.53% among 220,000 | fluorescence polarization, 2 h | inhibition, % at 24.7 µM | Neutrophil cytosol factor 1 (Homo sapiens), P14598;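 active means inhibition above about 30%, limit read from the data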;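 further: 0% = p47phox with labelled peptide and 100% = labelled peptide alone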
# HSV replic up = enhancers of HSV replication in host cells, fold increase, host cell viability; AID 1956, 2009; maximum fold increase; HSV replication augmentation in cells; hit rate 0.005% among 220,000; in the data active means maximum fold increase above about 1.5; tested in PC3 cells
# Wee1 stab conf = Wee1 degradation inhibitors, confirmation, cell-based, HeLa, Wee1K328M-luciferase, luminescence, triplicate. shares compounds with Wee1 stabilizer. HeLa Luc-Wee1K328M degradation; vehicle 0%, proteasome-blocked wells 100%. activation, % at 5 µM. hit rate 4% among 1,100. AID 1410, 2008; in the data active means activation above about 8.9%
# Active calls of the source: *; i = inactive; / = no result shown. Shown are actives, neighbours in structure and some others; about 2.8% of the full set was active somewhere.
SMILES,Furin inhibitor,EP2 antag,EP2 mod,Wee1 stabilizer,p47phox inh,HSV replic up,Wee1 stab conf
COc1ccc(NC(=O)CSCC(=O)NCCc2ccccn2)cc1,-19,9,-5,16*,1,i,-1
Cc1nnc2ccc(N3CCN(C(=O)c4ccccc4)CC3)nn12,-4,5,4,3,1,i,/
CCOC(=O)C(C)Sc1nc2c(c(=O)[nH]c(=O)n2C)n1CC(N)=O (centres undefined),/,8,-48,/,/,/,/
COC(=O)c1cccc(-n2nnnc2SCC(=O)Nc2nc(C)c(C)s2)c1,/,10,-38,/,/,/,/
CCOC(=O)Cn1c(C(C)=O)nc2ccccc21,-22,14,-11,12*,-10,i,0
COc1ccccc1-c1nnc(Nc2nc3c(OC)cccc3s2)o1,-18,11,-39,15*,-42,i,4
COCCn1c(SCC(=O)Nc2ccc(OC)cc2)nnc1-c1ccc(OC)cc1,/,6,-29,/,/,/,/
C/C(=N\N=c1/sc2ccccc2n1C)c1ccc(N2CCOCC2)cc1,-19,9,-62,14*,-12,i,1
CC(C(=O)N1CCCC(c2c(S(C)(=O)=O)cnc3ncnn23)C1)c1ccccc1 (centres undefined),/,/,3,/,/,/,/
CC(C)c1nc2ccccc2c2nnc(SCC(=O)c3ccccc3F)n12,/,16,-7,/,/,/,/
CC1CC(C)CN(C(=O)CCNS(=O)(=O)c2cccs2)C1 (centres undefined),-11,3,-5,-2,-7,i,/
Cc1ccccc1C(=O)N1CCN(c2ccc(NC(=O)C(C)C)cc2)CC1,/,9,-35,/,/,/,/
Cc1ccnn1CCC(=O)N1CCN(Cc2ccccc2F)C[C@@H]1C(C)C,/,5,-11,/,/,/,/
CC(=O)Nc1nc(C)c(C(=O)O)s1,/,8,-11,/,/,/,/
Cc1cccc(N/N=C(\C=N\N)C(=O)c2ccc(Br)cc2)c1,-10,0,9,-1,-38,i,/
O=C(c1ccc(F)cc1)n1ccc(-c2cnc(-c3ccccc3)s2)n1,-26,3,7,15*,-1,i,3
N#C/C(=C\c1ccc(C#N)cc1)C(=O)c1ccccc1,-12,5,-11,-1,-16,i,/
O=C(NCCOc1ccccc1)c1cc(C(=O)NCCOc2ccccc2)cc([N+](=O)[O-])c1,-12,16,-8,-4,-18,i,/
COc1ccc(C2=NN(C(=O)CN3CCCCC3)C(c3ccc(OC)cc3)C2)cc1 (centres undefined),-15,5,0,13*,-18,i,3
C=C(C)CNC(=S)N/N=C/c1c(F)cccc1F,-21,7,6,14*,-10,i,0
COc1ccccc1CNC(=O)C1(NC(=O)Nc2ccc(C)cc2)CCCCC1,-24,6,26,11*,-4,i,1
Cc1ccc(O)c(NC(=O)c2cc([N+](=O)[O-])ccc2Cl)c1,-19,12,1,11*,-2,i,4
COc1ccccc1-c1nnc(-c2ccc(N3CCOCC3)cc2)o1,-8,14,-38,15*,-16,i,-1
O=C(Cn1cnc2ccccc2c1=O)NCCC(=O)Nc1ccc2c(c1)OCCO2,-6,7,21,-2,-9,i,/
CCOc1ccccc1NC(=O)Nc1cccc(C(C)=O)c1,-7,5,-3,15*,-21,i,2
SMILES,Furin inhibitor,EP2 antag,EP2 mod,Wee1 stabilizer,p47phox inh,HSV replic up,Wee1 stab conf
FC(F)(F)c1ccc(NC(=S)NCc2ccccc2)cc1,-16,3,-37,19*,-3,i,0
CCc1nn(CC(=O)N(CC)Cc2ccco2)c(=O)c2cc3ccsc3n12,/,/,1,/,/,/,/
S=C(Nc1cccc(Cl)c1)N1CCN(Cc2ccccc2)CC1,-16,6,-36,11*,-22,i,4
Cc1ccc2c(c1)N(C(C)C(=O)NCCc1ccccc1)C(=O)CO2 (centres undefined),-22,6,14,12*,-13,i,0
O=C(Nc1ccc(S(=O)(=O)Nc2nccs2)cc1)c1cnc(Cl)c(Cl)c1,-14,5,4,19*,-62,i,0
CCOCCCNC(=S)N1C2CCC1CC(NC(=O)NC13CC4CC(CC(C4)C1)C3)C2 (centres undefined),-22,10,-78,12*,-2,i,5
CCn1nc(CC(=O)N2CCCC2c2nc3ccccc3[nH]2)c2ccccc2c1=O (centres undefined),/,/,-15,/,/,/,/
C/C(=N/NS(=O)(=O)c1ccc(C)cc1)c1cccc(NC(=O)c2cccc(Cl)c2)c1,-18,11,-21,0,-3,i,/
Cc1cc(O)c(NC(=O)c2cc([N+](=O)[O-])ccc2Cl)cc1C,-16,6,-65,45*,-3,i,4
CCS(=O)(=O)N1Cc2ccccc2CC1C(=O)Nc1ccc(F)cc1 (centres undefined),1,6,11,15*,3,i,0
CC(C)(C)Sc1ccccc1S(=O)(=O)C(C)(C)C,-13,3,-20,13*,2,i,-2
Fc1cccc(CSc2nc3ncc(Cl)cc3[nH]2)c1,-17,10,-13,11*,-14,i,-2
Cc1cc(N2CCN(C(c3ccccc3)c3ccc(Cl)cc3)CC2)n2ncnc2n1 (centres undefined),-11,9,45,12*,-7,/,-1
CCn1cc(C(=O)OCC(=O)c2ccc(Cl)cc2)c(=O)c2ccc(C)nc21,-25,1,17,-1,0,i,/
COc1cccc2cc(C(C)N(CCCN3CCOCC3)C(=S)Nc3cc(C)ccc3C)oc12 (centres undefined),-12,7,29,14*,7,i,3
Cc1cc(=O)[nH]c2cc(Cl)ccc12,-18,7,14,-1,0,i,/
CCOc1ccc(Cc2noc3c2C(=O)CCC3)cc1OCC,4,3,-10,17*,7,i,2
CC(C)(C)OC(=O)NCCNC(=O)c1cccs1,-25,3,-25,2,5,i,/
CC1CCc2c(sc3ncn4c(=O)n(CC(=O)N5CCCCCC5)nc4c23)C1 (centres undefined),/,/,10,/,/,/,/
CCC(C(=O)NC(C)c1nc(-c2ccncc2)n[nH]1)c1ccccc1 (centres undefined),/,7,-4,/,/,/,/
CCCN1C(=O)/C(=C2/C=Cc3ccccc3N2CC)SC1=S,-23,6,24,-1,22,i,/
